The results in this text go back to the OligoGym collection.
Further: reference of the scale not given here.

One assay deals with SLC7A13. The assay is described as follows: pooled miR-30 sensor sort-seq; sequence = guide strand. The conditions noted are these: shRNA.
In the case of TAGTATTGAGCTCCACTGCATG, the sensor-assay potency score (higher = more potent) is -1.

As for ATCATTAATAATATAGACCATA, the sensor-assay potency score (higher = more potent) is -1.16.

For TTAATAAGCAAAAAACTTGTGC, the sensor-assay potency score (higher = more potent) was -0.255. On to TAATTGTAAATAGCAAGTCATC, for which the sensor-assay potency score (higher = more potent) is -1.71. Turning to TTCAGCATCAAAAGCATTCTGA, the sensor-assay potency score (higher = more potent) was -0.117. Consider TTAACCTTGATTTGGAATCTGA, for which the sensor-assay potency score (higher = more potent) came to 0.0155. For TAAATAAACTACAGTCACCAGA, the sensor-assay potency score (higher = more potent) was -0.342. As to ATATAGACCATAATGAACCCGT, the sensor-assay potency score (higher = more potent) was -0.357. In the case of TATGCCAACACACCTTTGGGGG, the sensor-assay potency score (higher = more potent) is -0.996. On the same count and under the same terms, to TTATCAGGAACACTACTCCAGT belongs -0.614. TAATCCGCTGAGAACTAACAGA: the sensor-assay potency score (higher = more potent) is -0.752.

For AAATCGTTCTACATTCTCCTTT, the sensor-assay potency score (higher = more potent) was found to be 0.252.

The target in a further assay is SLC8A1. Described as above. The following applies: shRNA.
On to TATCACAACAACATTTCCGAAC, for which the sensor-assay potency score (higher = more potent) was -0.676. Consider ATGTTCTCTAGCATGAACCTTC, for which the sensor-assay potency score (higher = more potent) was -0.822. TTGTAAAACAGAAGTCTCCTAT returned a sensor-assay potency score (higher = more potent) of 0.149.

Turning to TTGAACATGATGATGCCCCTGG, the sensor-assay potency score (higher = more potent) turned out to be 0.652.

The sequence TAAAACTGACAGACAATCCCAA displayed a sensor-assay potency score (higher = more potent) of 0.165. Regarding TCTTACAGTAATATGATCCAGT, the sensor-assay potency score (higher = more potent) came to 0.348. Consider TTAATCTTCCTTGTCTCTCCGT, for which the sensor-assay potency score (higher = more potent) stood at 0.395. TTCTCTAGCATGAACCTTCCTG: the sensor-assay potency score (higher = more potent) was -0.164. On the same count and under the same terms, for TAATCTTCCTTGTCTCTCCGTC the value was 0.74. Consider TTTATCTGGATGCTTCTGCTTA, for which the sensor-assay potency score (higher = more potent) is -0.388. For TTGTCTTGGTGGTCTCTCCATT, the sensor-assay potency score (higher = more potent) was -0.926.
